# Measurements: PubChem BioAssay (NCATS)
# Results filed as inconclusive are left out. A call without a number means that no potency is given here. Active and inactive are the calls of the source. Unless noted, the call rests on the fitted dose curve; in most records, active means well fitted curve in the direction sought with a large enough effect; inconclusive means small, poorly fitted or top-dose-only effect, or another doubt; inactive means no such curve, though single readings can be large; an effect the other way counts as inactive or inconclusive.
# Legend:
# [1] = Cytotoxicity counterscreen for NFkB agonists and antagonists (AID 624476);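 further: cells exposed to compound for 48 hours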; further: potency means the concentration at half of the fitted maximal effect
# [2] = qHTS Assay for Identification of Small Molecule Agonists for NFkB Signaling Pathway. (AID 624478);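 further: compounds tested together with TNF alpha at its EC50 of 10 pM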
# In short: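 ME-180 cervical carcinoma, stable NFkB-RE beta-lactamase reporter; 1000 cells/well, overnight attachment; cpd + TNF alpha 10 pM final, 5 h 37 C; LiveBLAzer 2 h RT; FRET 460/530 nm, ex 405 nm.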
# [3] = S16 Schwann cell PMP22 intronic element beta-lactamase assay (AID 624044; calls by dose curve; further: nearly all actives have a fitted effect of over 15% in size; further: potency means the concentration at half of the fitted maximal effect)
# In short: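 Rat S16 Schwann cells with beta-Lac driven by a PMP22 intronic element, compound-treated 24 h at 37 °C. LiveBLAzer FRET B/G read: 460 nm normalized to potassium clavulanate vs DMSO; 535 nm FRET as viability; concentration-effect curves classified.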
# [4] = S16 Schwann cell viability assay (CellTiter-Glo assay) (AID 624031); further: nearly all actives have a fitted effect of over 70% in size; further: potency means the concentration at half of the fitted maximal effect
# In short: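 Untransfected S16 rat Schwann cells; compound 24 h, 37 °C/5% CO2; CellTiter-Glo ATP luminescence. % activity vs no-cell wells and DMSO controls (0%); concentration-effect curves classed by r2, response magnitude, activity.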
# [5] = S16 Schwann cell PMP22 intronic element firefly luciferase assay (AID 624032); further: nearly all actives have a fitted effect of over 30% in size; further: potency means the concentration at half of the fitted maximal effect
# In short: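 Luciferase reporter of PMP22 intronic-element expression in stably transfected S16 rat Schwann cells, read by ONE-Glo luminescence after 24 h compound exposure at 37 C. Activity scaled between DMSO (0%) and positive-control PTC124; concentration-effect curves quality-classified.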
# [6] = molecular target: Luciferin 4-monooxygenase (Photinus pyralis) (UniProt P08659); assay: Biochemical firefly luciferase enzyme assay for NPC (AID 624030);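 further: purified P. pyralis luciferase at 10 nM with luciferin and ATP substrate; series mostly up to about 59 µM; nearly all actives have a fitted effect of over 70% in size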
# In short: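 Direct inhibition of firefly luciferase enzyme (10 nM final, 50 mM Tris Acetate) assessed by luminescence within 5 minutes. Percent activity scaled between DMSO and PTC124 positive control, with concentration-effect curves classified by fit quality and response.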
# Sequence of Luciferin 4-monooxygenase (Photinus pyralis) (P08659 whole entry, looked up): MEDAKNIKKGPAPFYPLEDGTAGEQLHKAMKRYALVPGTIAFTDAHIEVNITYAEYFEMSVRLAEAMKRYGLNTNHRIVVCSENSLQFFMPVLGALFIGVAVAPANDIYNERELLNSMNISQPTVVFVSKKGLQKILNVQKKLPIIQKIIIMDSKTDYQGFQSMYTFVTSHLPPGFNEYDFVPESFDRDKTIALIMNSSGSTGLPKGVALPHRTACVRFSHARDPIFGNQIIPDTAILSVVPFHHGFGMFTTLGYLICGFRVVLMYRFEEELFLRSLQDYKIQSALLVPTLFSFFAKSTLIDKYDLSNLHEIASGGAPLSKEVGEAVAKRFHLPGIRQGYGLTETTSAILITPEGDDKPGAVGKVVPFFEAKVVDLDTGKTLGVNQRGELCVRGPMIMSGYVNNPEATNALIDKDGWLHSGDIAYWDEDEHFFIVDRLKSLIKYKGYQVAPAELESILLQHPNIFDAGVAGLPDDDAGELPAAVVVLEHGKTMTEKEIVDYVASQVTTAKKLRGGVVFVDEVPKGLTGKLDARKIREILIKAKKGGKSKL
smiles,measurement,setting,value
O=C(O)CC/C=C\CC[C@H]1[C@@H](N2CCCCC2)[C@@H](O)C[C@@H]1OCc1ccc(-c2ccccc2)cc1,Potency,[1],inactive
same,outcome,[2],inactive
O=S(=O)(O)c1ccc2c(N=Nc3ccc(S(=O)(=O)O)c4ccccc34)c(O)c(S(=O)(=O)O)cc2c1,Potency,[3],inactive
Nc1ncnc2c1ncn2[C@@H]1O[C@H](COP(=O)(O)OP(=O)(O)OP(=O)(O)O)[C@@H](O)[C@H]1O,Potency,[4],inactive
same,Potency,[5],inactive
same,Potency,[3],inactive
C[C@@H]1CCN(C(=O)CC#N)C[C@@H]1N(C)c1ncnc2[nH]ccc12,Potency,[1],inactive
same,outcome,[2],inactive
O=c1cc(C2=CC=CC3Sc4ccccc4SC23)oc(N2CCOCC2)c1 (stereo not given),outcome,[2],inactive
CCOc1cc2ncc(C#N)c(Nc3ccc(OCc4ccccn4)c(Cl)c3)c2cc1NC(=O)/C=C/CN(C)C,Potency,[1],37.2 µM (active)
same,outcome,[2],inactive
CC1(C)C(C=C(Cl)Cl)C1C(=O)OCc1cccc(Oc2ccccc2)c1 (stereo not given),Potency,[4],inactive
same,Potency,[3],inactive
Clc1cc(Cl)c(OCC#CI)cc1Cl,Potency,[4],25.6 µM (active)
same,Potency,[5],28.7 µM (active)
CO[C@H]1C[C@@H]2CC[C@@H](C)[C@@](O)(O2)C(=O)C(=O)N2CCCC[C@H]2C(=O)O[C@H]([C@H](C)C[C@@H]2CC[C@@H](OCCO)[C@H](OC)C2)CC(=O)[C@H](C)/C=C(\C)[C@@H](O)[C@@H](OC)C(=O)[C@H](C)C[C@H](C)/C=C/C=C/C=C/1C,Potency,[6],inactive
same,Potency,[3],inactive
COC(C(=O)C(O)C(C)O)C1Cc2cc3cc(OC4CC(OC5CC(O)C(O)C(C)O5)C(O)C(C)O4)c(C)c(O)c3c(O)c2C(=O)C1OC1CC(OC2CC(OC3CC(C)(O)C(O)C(C)O3)C(O)C(C)O2)C(O)C(C)O1 (stereo not given),Potency,[4],inactive
same,Potency,[3],22.4 µM (active)
Cc1nnc(C(C)C)n1C1CC2CCC(C1)N2CC[C@H](NC(=O)C1CCC(F)(F)CC1)c1ccccc1 (stereo not given in full),Potency,[1],inactive
same,outcome,[2],inactive
CCOC(=O)C1=C(C)NC(C)=C(C(=O)OCC)C1c1ccccc1C=CC(=O)OC(C)(C)C,Potency,[6],inactive
same,Potency,[3],inactive
O=C(O)c1cc(=O)c2c3nc4ccccc4oc-3cc(=O)c2[nH]1,Potency,[4],36.1 µM (active)
same,Potency,[3],inactive
CC(=O)Oc1cc(C)c(OC(C)=O)c2ccccc12,Potency,[6],inactive
same,Potency,[3],inactive
NC(=O)Nc1cc(-c2ccc(CN3CCOCC3)c(F)c2)sc1C(=O)N[C@H]1CCCNC1,Potency,[1],0.59 µM (active)
same,outcome,[2],inactive
C=C1C(=CC=C2CCC[C@@]3(C)[C@@H]2CC[C@H]3[C@H](C)CCCC(C)C)C[C@@H](O)C[C@@H]1O,Potency,[5],0.0287 µM (active)
